These results are taken from PubChem BioAssay (NCI).

Compounds without any hit were thinned out: in the full panel of roughly 83,000, 20% have a hit.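 Note: values are percent growth. 100 is the growth of untreated cells, values between 100 and 0 indicate rising inhibition; between -100 and 0 indicates cell death.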 Active and inactive are the calls of the source.

This experiment deals with SR leukemia. The experiment is described as follows: NCI-60 one-dose screen, 48 h (100 = growth as untreated, 0 = no growth, -100 = all killed). Particulars: 10 µM. Here is the method: Growth inhibition of the SR human tumor cell line is measured as a screen for anti-cancer activity. Cells are grown in 96 well plates and exposed to the test compound for 48 hours. Compounds are tested at a single concentration, which is 10^-5 M for most compounds. The reported endpoint is percent growth (GI% or GIPRCNT), where numbers from 0 - 100% represent growth inhibition, and numbers from -100% - 0 represent cell death. For example, a value of 40 represents 60% growth inhibition. A value of 0 means no net growth occurred over the course of the experiment. A value of -40 indicates 40% of cells at the beginning of the experiment died by the end of the experiment. A value of -100 means all cells are dead at the end of the experiment.
NCI-60 Human Tumor Cell Lines Screen was performed using the standard one-dose NCI protocol, which is described in more detail at https://dtp.cancer.gov/discovery_development/nci-60/default.htm.
Compounds with GIPRCNT values below 10 were considered active. Activity score was based on GIPRCNT using the following formula: […]
Score is 0 for GIPRCNT values of 100 or above, 50 for GIPRCNT values of 0, and 100 for GIPRCNT values of -100.
Take `O=[N+]([O-])c1ccc(-c2nc(Cl)c3c(n2)CCCC3)o1`: the growth was 44.7% (inactive).

For the compound `CCCN(CCC)CCCNC(=O)c1cc2c(-c3ccc(OC)c(OC)c3)nn(C)c2s1`, the growth was 4.41% (active).

`O=C(Nc1cccc([N+](=O)[O-])c1)NN1CCCCCC1`: the growth was 108% (inactive).

Take `Cc1cc(C)c2nc(C)c(C)[n+]([O-])c2c1`: the growth is 82.3% (inactive).

For the compound `COc1cc(/C=C/C(=O)c2cc(-c3ccc(C(F)(F)F)cc3)ccc2O)cc(OC)c1OC`, the growth was 23.4% (inactive).

Turning to `N#Cc1ccc(-n2cnc(NC(=O)[C@H]3CCN(C#N)C3)c2)cc1`, the growth is 6.48% (active).

Take `O=NN(CC(=O)N/N=C/C=C\c1ccccc1)CC(=O)N/N=C/C=C/c1ccccc1`: the growth was 85.7% (inactive).

On to `O=C(OCc1ncc(-c2ccc(C(F)(F)F)cc2)c(NC2CCCCCC2)n1)c1c(F)c(F)c(F)c(F)c1F`, for which the growth was 39.4% (inactive).

For the compound `CC(=O)Nc1ccc2c(c1)C(N1CC3CCC(CC3)C1)c1ccccc1-2` (stereo not given), the growth was 0.162% (active).

Turning to `O=C(O)c1cc(C(F)(F)F)cc(C(F)(F)F)c1`, the growth was 85.3% (inactive).

For `Cc1ccc(S(=O)(=O)N2CCc3ccccc3CC2)cc1`, the growth was 84.8% (inactive).

As to `COc1cc(Cl)cc(-c2nn(-c3cccc(NC(=O)Nc4cccc(C(F)(F)F)c4)c3)cc2-c2ccncc2)c1`, the growth was -13.5% (active).

Consider `CCN(CC)CCCOC(=O)Nc1ccccc1Cl`, for which the growth was 101% (inactive).

Take `COc1ccc(/C(=C/c2cc(OC)c(OC)cc2[N+](=O)[O-])C(=O)O)cc1`: the growth is 99.6% (inactive).

With `O=C(CCc1ccccc1)N1CCN(C(=O)CCc2ccccc2)CC1`, the growth is 94.3% (inactive).

`Cc1cc(C)c(C(=O)OC(C)CNC2CCCCC2)c(C)c1` (stereo not given): the growth is 81.6% (inactive).

As to `O=C1c2cc(Cl)ccc2-c2c(O)cc(Cl)cc21`, the growth is 39.3% (inactive).

Take `C=CCn1ccc(=O)nc1SC`: the growth is 112% (inactive).

On to `Cc1nc(Nc2nc3ccccc3o2)nc(-c2cccc([N+](=O)[O-])c2)c1C(=O)Nc1ccc(F)c(Cl)c1`, for which the growth was -8.33% (active).

Take `COc1ccc(-c2cc(/C=C3\C(=O)Nc4cc(Cl)ccc43)[nH]n2)cc1OC`: the growth was 21.9% (inactive).

Take `COc1cc(-c2nc3cc(Cl)c(Cl)cc3[nH]2)ccc1OCC(=O)NN`: the growth was 77.4% (inactive).

As to `CCc1c(C)[nH]c(=O)c(C(N)=O)c1C#N`, the growth is 91.7% (inactive).

Take `COc1ccccc1S(=O)(=O)Nc1ccc2c(c1)CN(C)C(=O)N2`: the growth was 36% (inactive).

With `Fc1ccc2[nH]c3c(NCCCN4CCOCC4)ncnc3c2c1`, the growth is 52.1% (inactive).

Turning to `Cc1ccc(NS(=O)(=O)c2ccccc2)c(NS(=O)(=O)c2ccccc2)c1`, the growth was 117% (inactive).

`Cc1cc(C#Cc2ccccc2)ccc1-n1c(/C=C/c2cc(O)ccc2O)nc2ccccc2c1=O`: the growth was -26% (active).

With `COc1ccc(C2=Cc3ccc(OC(C)=O)cc3OC2)cc1`, the growth is 64.5% (inactive).

`COc1cc(OC)cc(N2CCN(C(=O)Nc3nc4cc(F)ccc4nc3OC)CC2)c1`: the growth is 8.23% (active).

For `Cn1c([N+](=O)[O-])cnc1C=C1C(=O)c2ccccc2C1=O`, the growth is 7.25% (active).

As for `CCCCNC(=O)Oc1ccc(/C(=C(\C)c2ccc(OC)cc2)c2ccc(OCCN3CCCCC3)cc2)cc1`, the growth is -22.9% (active).

For `FC(F)(F)c1ccc(-c2cnc(Cl)nc2NC2CCCCCC2)cc1`, the growth is 39.2% (inactive).

Regarding `CCCCOCC(=O)NC(NP(=O)(N(C)C)N(C)C)C(Cl)(Cl)Cl` (stereo not given), the growth was 111% (inactive).

With `COc1ccc(C2C=C(c3ccc(Cl)cc3)N=C3SC=CN32)c(Br)c1` (stereo not given), the growth was 59.2% (inactive).

On to `COc1ccc(C(=O)n2nc(CC(=O)NCc3ccccc3)nc2N)cc1`, for which the growth is 93.6% (inactive).

Regarding `O=C(C=P(c1ccccc1)(c1ccccc1)c1ccccc1)c1ccc(Br)cc1`, the growth is 56.6% (inactive).

For `O=C(NC1CCN(Cc2ccccc2)CC1)c1cc(-c2ccncc2)nc2ccc(Cl)cc12`, the growth is 8.12% (active).

As to `CCN1CCN(c2ccc(Nc3ncnc4c3nnn4CCc3cc(OC)cc(OC)c3)cc2)CC1`, the growth was 89.2% (inactive).

As for `CC1(C)CC(OCCCC[P+](c2ccccc2)(c2ccccc2)c2ccccc2)CC(C)(C)N1O`, the growth was 11.7% (inactive).

`NC1CCC(Nc2nc(NCc3ccc(-c4cccs4)nc3)c3ncn(C4CCCC4)c3n2)CC1` (stereo not given): the growth is -33.2% (active).

As to `O=C(COc1ccc(Cl)cc1Cl)Oc1coc(CSc2nc3ccccc3s2)cc1=O`, the growth is 98.6% (inactive).
